# Assay results taken from the supplement of paper PMC6555819.
# Experiments:
# Assay in all cases: PBM binding z-score (relative to random genomic background probes); higher = stronger binding; sequences stand for … in GC…GCGATTGACAGCGTAGAATGAAGG
# [1] = test system: FXR:RXRa (NR concentration 270 nM, RXRa partner concentration 90 nM)
# Method in brief: (§1)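 Random background probes are the reference for binding z-scores. These scores derive from regression-normalized fluorescence on custom Agilent 4×180K protein-binding microarrays incubated 1 h with ligand-free nuclear receptor dimers. Binding was detected with antibodies against each partner (one per run).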
# [2] = test system: LXRa:RXRa (NR concentration 270 nM, RXRa partner concentration 90 nM)
# Method in brief: as §1
# [3] = test system: LXRa homodimer (NR concentration 270 nM)
# Method in brief: as §1
# [4] = test system: LXRb:RXRa (NR concentration 270 nM, RXRa partner concentration 90 nM)
# Method in brief: as §1
# [5] = test system: LXRb homodimer (NR concentration 270 nM)
# Method in brief: as §1
# [6] = test system: PPARa:RXRa (NR concentration 270 nM, RXRa partner concentration 90 nM)
# Method in brief: as §1
# [7] = test system: PPARg:RXRa (NR concentration 180 nM, RXRa partner concentration 90 nM)
# Method in brief: as §1
# [8] = test system: PPARg:RXRa 270nM:90nM, anti-RXR (NR concentration 270 nM, RXRa partner concentration 90 nM)
# Method in brief: as §1
# [9] = test system: PPARg:RXRa 30nM:10nM, anti-RXR (NR concentration 30 nM, RXRa partner concentration 10 nM)
# Method in brief: as §1
# [10] = test system: PPARg:RXRa 90nM:30nM, anti-RXR (NR concentration 90 nM, RXRa partner concentration 30 nM)
# Method in brief: as §1
Sequence,PBM binding z-score [1],PBM binding z-score [2],PBM binding z-score [3],PBM binding z-score [4],PBM binding z-score [5],PBM binding z-score [6],PBM binding z-score [7],PBM binding z-score [8],PBM binding z-score [9],PBM binding z-score [10]
CTCGAAAGGTCGGTTGAGGTGAGTATGCGGATAA,2.51,1.72,-0.105,1.27,-0.0928,2.67,0.178,1.24,0.131,0.771
ATATGTAGGTTAGCTGGGGCCATTCAGACTAGGC,0.601,1.15,0.0611,0.901,0.197,2.55,3.09,2.56,0.952,2.06
CCTACTGGGCCAAGGTGATTGATCAGTCAAAGCA,-0.711,-0.732,-0.784,-0.722,-1.14,0.274,1.29,2.08,0.0836,1.45
CAAACTAGGTCAAAGGTCAAATTCGAGCCAACCA,8.57,7.2,6.34,7.43,4,7.66,14.1,11.5,12.7,14
CATACAGGGTCAGGTAGGCCAGAGTAGGGACGGC,4,2.92,-0.133,2.21,0.723,4.2,3.15,2.92,0.655,2.16
CGTCAAAGTTCAAGGGAACGTAACAGAAAGCAGC,6.3,5.44,2.42,3.12,0.895,4.42,3.85,4.64,1.76,3.48
CAAACTAGGTCAAAGTTCAAAGTCGAGCCAACCA,7.56,6.56,5.94,5.99,2.08,7.43,13.3,10.7,12.3,12.8
TCATATAGGAAAAGGTGAAAGTCGAACGATATGA,1.2,1.15,-0.161,1.4,-0.24,2.46,1.45,3.09,4.54,4.05
CTTTACGGGTCACTCCAGGTTATAGCATCGGAGT,5.38,7.71,3.92,5.61,1.09,4.97,4.47,4.7,1.86,3.42
GCGACTGGGGCATCAGCAGGTTACCCTAACTTAA,-0.187,-0.0714,-0.26,0.646,-1.16,1.32,0.617,0.949,-0.87,0.118
CCAGACAGGTGATAAGGTAACTCAGCCTCGATTA,0.336,0.0665,-0.0911,0.157,-0.187,0.51,0.555,0.114,0.063,0.191
ACTTACGGGTCAACGAGGTTATCGCACGCGTATA,7.3,5.42,1.07,4.36,1.13,5.83,5.87,5.69,2.32,4.5
GCAGACAGGTGGAACGCAGGTAACTCAGGGTGGC,-0.427,-0.547,-0.822,-0.84,-1.13,-0.427,0.342,-0.6,-0.85,-1.06
TCTCGAAGGACACGAAGGTCAGAGCTTTCCAGAG,1.04,1.12,-0.125,1.03,-0.73,1.91,0.515,1.8,2.96,2.27
ATCGAAAGGTCGAAGGTGAGTAGACCCACCCGAA,4.66,3.33,-0.000535,2.34,0.52,4.56,4.92,4.7,1.93,4.2
TCGAGTAGGTTAGCAATGGGGCATTCAGCTTTCT,-0.119,0.188,-0.715,0.235,-0.623,0.539,-0.248,0.643,1.08,1.09
ACAGACAGGTAATGAAGGTAACTCAGGCTATCAT,0.224,0.251,0.0515,0.0112,0.161,0.173,0.58,-0.0336,-0.0735,-0.327
CCTCGTTGGTCAAGGTCACACACGCTATAGGTAC,4.27,4.25,2.8,3.8,1.08,4.07,2.47,3.17,0.974,2.24
CGTCCAAGTTCAACTAAGGTAACGTAAAGCACGC,4.27,3.59,1.01,2.17,0.515,3.15,1.14,1.5,0.189,0.966
ATCGAAAGGTCGTGAGGTGAGTAAACAGAAAGGC,5.42,3.82,0.314,3.14,0.648,5.03,3.9,4.4,1.22,2.97
TCTATTAGTTGATTAGGGCCACCGAAACAGCGGA,0.951,0.434,0.125,0.653,0.614,0.786,-0.0833,1.9,3.63,2.7
CAAACTAGGTCACCGGAAGGTCTAAGTCCGCATG,3.99,3.38,0.494,2.73,0.609,5.3,8.5,7.22,4.98,6.82
CCGACTGGGGCAGAAAGGTCACCATACCATCCGG,3.52,3.99,1.97,3.56,-0.936,4.65,4.35,5.18,3.05,4.59
AGTCAAAGTTCAGGACGAGGTATCGTAAAGCACG,3.59,3.83,1.22,1.59,-0.0231,2.98,3.89,4.58,1.74,3.93

Sequence,PBM binding z-score [1],PBM binding z-score [2],PBM binding z-score [3],PBM binding z-score [4],PBM binding z-score [5],PBM binding z-score [6],PBM binding z-score [7],PBM binding z-score [8],PBM binding z-score [9],PBM binding z-score [10]
GCTAGCAGGCCATTTGGGTCACTCCATGACGGGC,-0.16,-0.308,-0.39,-0.515,-0.772,0.964,0.542,0.345,-0.692,-0.372
CAAACTATGTCAAAGGTCAAAGTCGAGCCAACCA,6.52,6.3,5.11,5.79,2.93,7.19,11.9,10.2,10.4,11.8
CCTAGTTGCTCAGGAGGTCACACACCGGATATGA,3.45,3.66,2.47,3.74,0.953,4.23,1.96,2.65,0.83,1.79
TTACCAAGGTGAAGGTCGTTAATCCCTCTGTAGA,1.32,1.12,-0.236,1.22,-0.624,2.49,2.65,3.89,1.82,3.43
TCTTGTAGATCAATAGAGGTTACGAAAGTGCGCT,1.11,3.47,0.474,2.05,0.24,2.12,0.4,1.79,2.79,2.24
ATCTCTAGGTAAAGTTCCGTGAAAGATCGATAGA,0.524,0.229,0.166,0.245,0.829,0.649,0.291,0.898,0.751,0.543
ACAGACAGCTGAGTGAAGGTAACTCAGCTGGACG,-0.287,-0.122,-0.822,-0.496,-0.626,-0.464,0.214,-0.699,-0.617,-0.561
ACTTACGGGTCAACGAGGTTATAGCACGCGTATA,6.51,5.39,0.989,4.36,0.794,5.52,5.71,5.48,2.87,4.14
TCAATGAGGTTATAAGATCAGGGAACGTTGCAAA,1.62,1.48,-0.0675,1.39,-0.169,2.7,1.07,2.15,2.81,2.66
TCATATAGGTAAAAGGTTAAAGTCGGTGTGGTAA,3.06,3.43,1.29,3.39,0.553,5.77,10.2,8.8,9.29,9.7
CCTGCTAGGTCATGCTCAGCTAATCTACAGTATG,3.21,2.16,-0.266,1.38,-0.112,2.99,1.9,2.36,0.444,1.35
AGACAAAGTTCATCTAGGTAACGTAAGATATGCT,6.83,6.21,5.23,3.92,1.56,4.91,4.69,4.99,1.93,3.69
AGAACGAGGGCAATGAGTTGCTAGCACGGGTGGC,0.0307,-0.027,-0.614,-0.476,-0.767,1.23,1.05,0.875,-0.288,0.214
GGAACGCGGGCAAGTTGATAGCAGAGTTTGATGG,-0.639,-0.548,-0.597,-1.24,-0.732,-0.903,0.256,-0.889,-0.573,-0.957
TCTTGTTGATCAATAGAGGTTAAGAAAGTGCGCT,0.549,3.17,0.564,2.1,0.134,2.02,-0.0546,1.87,2.82,2.46
AGAATGAGGTTATTAAGATCATGGAATTGCGGTC,1.63,1.62,0.0389,1.29,-0.00587,2.75,1.91,2.37,0.464,1.49
GCAGACAGGTGAAACGCAGTTAACTCAGGGTGGC,-0.413,-0.168,-0.315,-0.381,-1.38,0.714,0.486,-0.149,-0.977,-0.452
CGAACGAGGGCATGAGTTGATATCAAATGCCGAT,0.475,0.326,-0.371,0.156,-0.654,1.59,1.58,1.42,0.347,0.786
ATATGTAGGTTATCGGGTGATTCAGTTTGCGCAT,0.87,1.16,0.949,1.33,0.879,3.39,5.08,5.04,2.59,4.28
ATCTCCAGGTAAGACTCAGTTCAGTGAAGAACGC,0.579,0.595,0.65,0.641,0.696,0.265,0.0991,0.41,0.426,0.596
CCTTGGAGGACAACAGGAGGTCAGAGCTGCCAGA,1.03,2.19,2.44,1.58,-0.284,2.26,0.731,0.64,0.153,0.077
ATCGAAAGGTCGACGAGGTGAATATACACCGTTT,5.37,3.82,0.162,3.31,0.511,4.54,3.21,3.62,1.4,2.47
AGAACGGGGGCACGCTGAGTTGATAGCAGAGTAG,2.62,2.67,0.116,4.87,6.59,4.42,4.48,4.86,2.39,4.05
CCGCGGAGGACAACAGGAGGTCAGAGCTGCCAGA,1.23,2.08,1.98,1.49,-0.659,2.17,0.34,0.0732,-0.523,-0.778
